Measured values reported in PubChem BioAssay AID2029 (NMMLSC, 2009).
The campaign covered roughly 320,000 compounds. About 210 (0.066%) were called active.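 Rule for the calls: active = GFP response relative to DMSO above a set limit, near the screen mean plus 3 SD (cut at about 150% in these data); inconclusive = Fewer than 70 cells measured for a yeast strain; inactive = the rest.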 What follows is part of a selection rich in actives, with near analogues and random picks from the rest.

Experiment: TOR pathway RTG branch CIT2 reporter changes – S. cerevisiae, GFP fusion, multiplex flow cytometry, MLPCN library, primary screen (AID 2029);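 note: ratio of well median GFP fluorescence to mean of DMSO wells on the plate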
Conditions: S. cerevisiae CIT2-GFP strain, 3 h, at 10 µM, hits give high values, 100 means same as DMSO wells

Structure (SMILES)	GFP response vs DMSO
O=C(NCc1cc(F)cc(C(F)(F)F)c1)C1CCC(=O)N(C2CCCC2)C1 (stereo unspecified)	98.4% (inactive)
CCCCCc1nnc(NC(=O)c2ccc(=O)n(C)n2)s1	113% (inactive)
COc1ccc(/C=C(\C#N)c2c[nH]c3ccccc23)cc1	79.6% (inactive)
Cc1ccc2nc(N(CCN(C)C)C(=O)C3=COCCO3)sc2c1	161% (active)
Cc1cc(C)cc(NS(=O)(=O)Cc2ccccc2)c1	103% (inactive)
Cc1cccc([C@@H]2[C@@H]3C(=O)N(C)C(=O)[C@@H]3[C@@H]3C(=O)Nc4ccccc4C(=O)N23)c1	87.5% (inactive)
Cc1cc(N=Nc2ccc3ccccc3c2)ccc1O	97.3% (inactive)
C/C(=N\NC(=O)c1cc2c(s1)CCC(C)C2)c1cccnc1 (stereo unspecified)	104% (inactive)
CN(CC(=O)Nc1ccc(C(N)=O)cc1)S(=O)(=O)c1ccc2c(c1)OCCO2	110% (inactive)
Cc1cccc(CN2CCC(n3nccc3NC(=O)c3ccccc3C)CC2)n1	107% (inactive)
NC(=S)Nc1c(Cl)cccc1Cl	104% (inactive)
CCN(CC)P(=O)(/C(Cl)=C\Nc1c(C)n(C)n(-c2ccccc2)c1=O)N(CC)CC	113% (inactive)
Cc1ccccc1NC(=O)N1CCCC1C(=O)NCc1ccccc1 (stereo unspecified)	113% (inactive)
COc1ccc([C@H]2CC(=O)C=C(/C=C/c3ccc(Cl)cc3)C2)cc1	104% (inactive)
COc1ccc(Nc2cc(Sc3ccc(OC)cc3)ncn2)cc1	86.2% (inactive)
Cc1cc(C)cc(NC(=O)C2CCCN(S(=O)(=O)c3ccc4[nH]c(=O)ccc4c3)C2)c1 (stereo unspecified)	98.8% (inactive)
CCOc1ccc(NS(=O)(=O)c2ccc(C)c(C(N)=O)c2)cc1	94% (inactive)
COc1ccc(C(=O)N2CCCCC2C(=O)Nc2ccc(-n3nc(C)cc3C)cc2)o1 (stereo unspecified)	109% (inactive)
Cc1ccc(NC(=O)CN(C)C(=O)COC(=O)C(C)(C)Oc2ccc(Cl)cc2)cc1	109% (inactive)
CCCCn1c(N)c(N2CCOCC2)c(=O)n(CC(=O)NCCc2ccccc2)c1=O	105% (inactive)
COc1ccccc1C(CNC(=O)c1ccc(C)c(S(=O)(=O)N2CCCCC2)c1)N(C)C (stereo unspecified)	97.1% (inactive)
CC(=O)N(CCCN(C)C)c1nc2ccc(C)cc2s1	111% (inactive)
CCCCNC(=O)N(O)C1N(/N=C/c2ccc(N(C)C)cc2)C(=S)SC1(C)C (stereo unspecified)	105% (inactive)
COc1ccccc1C(=O)OCC(=O)Nc1cccc(S(=O)(=O)NC2=NCCCCC2)c1	118% (inactive)
O=C(NC1CCN(C(=S)Nc2ccc(Cl)cc2)CC1)C1CCCCC1	97.3% (inactive)
O=C(N/C(=C\c1ccc(O)cc1)C(=O)N1CCCCC1)c1ccccc1	108% (inactive)
